Hit rate of the full screen: of about 47,000 compounds, about 3,100 (6.6%) were called active. No stated cut-off is given here; in the data, active means inhibition above about 30%; inactive means the rest. For the sample, actives were picked, then their nearest neighbours and some compounds at random.
Biological target: Ubiquitin carboxyl-terminal hydrolase 17-like protein 5 (Homo sapiens) (UniProt A8MUK1)
Assay: blocks human USP17 ubiquitin-rhodamine cleavage (AID 1645855)
Settings: purified USP17, Ub-rhodamine cleavage fluorescence, 3 h; at 50 µM; stronger effect = higher value

Ubiquitin carboxyl-terminal hydrolase 17-like protein 5 (Homo sapiens), sequence (A8MUK1 whole entry, looked up): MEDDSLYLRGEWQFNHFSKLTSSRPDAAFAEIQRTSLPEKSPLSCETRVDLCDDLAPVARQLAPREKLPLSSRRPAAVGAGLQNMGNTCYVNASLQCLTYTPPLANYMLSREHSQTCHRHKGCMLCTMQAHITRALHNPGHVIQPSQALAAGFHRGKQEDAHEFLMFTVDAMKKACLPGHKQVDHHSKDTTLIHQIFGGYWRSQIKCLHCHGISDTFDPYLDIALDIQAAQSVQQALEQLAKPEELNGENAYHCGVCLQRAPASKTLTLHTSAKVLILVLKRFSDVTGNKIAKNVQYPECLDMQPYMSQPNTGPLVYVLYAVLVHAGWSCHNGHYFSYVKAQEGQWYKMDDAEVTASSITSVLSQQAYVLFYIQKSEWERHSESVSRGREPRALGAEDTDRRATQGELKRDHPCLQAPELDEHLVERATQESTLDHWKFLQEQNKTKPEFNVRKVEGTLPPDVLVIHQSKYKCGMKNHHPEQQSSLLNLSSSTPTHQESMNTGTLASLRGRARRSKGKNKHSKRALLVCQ

| Structure (SMILES) | inhibition |
| --- | --- |
| COc1ccc(-c2noc(-c3ccc(N(C)Cc4ccco4)nn3)n2)cc1 | 30.7% (active) |
| COc1ccc(-c2noc(-c3cccc(OCC(=O)NC(C)C)c3)n2)cc1 | -0.296% (inactive) |
| COc1ccc(NC(=O)CSc2ncccc2C(=O)N2CCC(Cc3ccccc3)CC2)cc1OC | 11% (inactive) |
| COc1ccc(CN=C2NS(=O)(=O)C(c3ccc(F)cc3)=C2C)cc1OC | 66.4% (active) |
| CCc1cc(=O)n(CC(=O)NCc2ccccc2)c(N2CCOCC2)n1 | -0.113% (inactive) |
| COc1ccc(CCNc2ncnc3c2cnn3Cc2ccccc2)cc1OC | -18.7% (inactive) |
| O=C1N(c2cccc(F)c2)c2ncccc2S(=O)(=O)N1Cc1ccccc1 | 2.92% (inactive) |
| CC(=O)N1CCc2cc(S(=O)(=O)Nc3ccccc3N3CCN(C)CC3)ccc21 | -8.21% (inactive) |
| c1cc(CNCc2ccc3c(c2)OCO3)ccn1 | 0.475% (inactive) |
| COc1cccc(C2C(C(=O)Nc3ccccc3C)=C(C)Nc3ncnn32)c1OCc1ccccc1 (centres undefined) | -19.2% (inactive) |
| CCCCN(c1ccccc1)S(=O)(=O)c1cccc(C(=O)OCC(=O)NCc2ccc3c(c2)OCO3)c1 | 38% (active) |
| Cc1sc(NC(=O)c2ccccn2)nc1-c1ccc2c(c1)CCN2C(=O)C(C)C | -11.3% (inactive) |
| CC(Oc1ccccc1)C(=O)Nc1ccc(-c2cn3cccnc3n2)cc1 (centres undefined) | 41.4% (active) |
| CCN1CCN(C(=O)c2cccn2Cc2noc(-c3ccc(C)cc3)n2)CC1 | -1.85% (inactive) |
| Cc1nc2ccccc2c(=O)n1CC(=O)N1CCCc2ccccc21 | 4.34% (inactive) |
| O=C(CSc1ncnc2nc[nH]c12)NC1CCCCC1 | -12.5% (inactive) |
| O=C(O)C1CCCN1C(=O)C1CCN(S(=O)(=O)c2ccccc2)CC1 (centres undefined) | 0.0755% (inactive) |
| NC(=O)CN1C(=O)CO[C@H]2CN(Cc3ccc(F)c(F)c3)C[C@H]21 | -11.3% (inactive) |
| CCS(=O)(=O)c1cccc(C(=O)Nc2c(C(N)=O)oc3ccccc23)c1 | 41.9% (active) |
| CC1=C(C(=O)Nc2ccccc2)C(c2ccc(OCc3c(Cl)cccc3Cl)cc2)n2ncnc2N1 (centres undefined) | 69.4% (active) |
| Cc1ccc2nc(CCC(=O)NCc3ccc(F)cc3F)n(C)c(=O)c2c1 | 10.9% (inactive) |
| CCn1c(SCc2cccc(C)c2)nnc1-c1cnccn1 | 10.7% (inactive) |
| CCOc1nc(-c2ccc(Cl)cc2Cl)nc2ccccc12 | 9.99% (inactive) |
| Cc1ccccc1N1C(=O)COc2ccc3ccccc3c2C1C(=O)NC1CCCC1 (centres undefined) | -5.8% (inactive) |
